# High-throughput results from PubChem BioAssay.
# ALR inh: human ALR oxidase inhibition via reduced H2O2. P55789. purified ALR, DTT oxidation, H2O2 HRP-luminol luminescence. inhibition, % (test concentration not listed). 3.8% of 290,000 active. AID 485317;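 active = mean replicate inhibition above about 79%, with every replicate also reaching it, limit read from the data; inconclusive = only one of the two criteria met; inactive = mean below limit and not every replicate reaching it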
# Target sequence (P55789 whole entry, looked up): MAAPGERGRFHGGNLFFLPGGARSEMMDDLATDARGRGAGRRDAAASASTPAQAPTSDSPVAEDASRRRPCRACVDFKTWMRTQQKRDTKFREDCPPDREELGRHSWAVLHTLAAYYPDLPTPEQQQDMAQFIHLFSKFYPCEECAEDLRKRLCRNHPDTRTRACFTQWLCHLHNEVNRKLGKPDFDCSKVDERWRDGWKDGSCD
# PfM18AAP inh: blocks P. falciparum M18 aspartyl aminopeptidase | 1.2% of 290,000 active | inhibition, % at 7.35 µM | recombinant PfM18AAP, H-Glu-NHMec fluorogenic cleavage | AID 1822;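 active = inhibition above the campaign mean inhibition over all tested compounds plus 3 SD, cut at about 28% in these data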;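 note: 0% = plate median of test compound wells and 100% = 2 mM ZnCl2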
# GASC-1 inh: inhibitors of human GASC-1 (JMJD2C) demethylase; Q9H3R0; GST-JMJD2C(1-420) H3K9me3 demethylation, DELFIA europium; inhibition, % at 2.35 µM; 0.069% of 330,000 active; AID 2099;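 active = more than half of a compound's replicate wells show inhibition beyond 50%, single wells judged on their own value; inconclusive = some, but no more than half, of replicates pass 50% inhibition; inactive = no replicate passes 50% inhibition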;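 note: signal counts dimethyl H3K9 product captured on neutravidin plate; 0% = median of DMSO wells and 100% = 0.3 times that DMSO median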
# Target sequence (Q9H3R0 1-420 limits assumed): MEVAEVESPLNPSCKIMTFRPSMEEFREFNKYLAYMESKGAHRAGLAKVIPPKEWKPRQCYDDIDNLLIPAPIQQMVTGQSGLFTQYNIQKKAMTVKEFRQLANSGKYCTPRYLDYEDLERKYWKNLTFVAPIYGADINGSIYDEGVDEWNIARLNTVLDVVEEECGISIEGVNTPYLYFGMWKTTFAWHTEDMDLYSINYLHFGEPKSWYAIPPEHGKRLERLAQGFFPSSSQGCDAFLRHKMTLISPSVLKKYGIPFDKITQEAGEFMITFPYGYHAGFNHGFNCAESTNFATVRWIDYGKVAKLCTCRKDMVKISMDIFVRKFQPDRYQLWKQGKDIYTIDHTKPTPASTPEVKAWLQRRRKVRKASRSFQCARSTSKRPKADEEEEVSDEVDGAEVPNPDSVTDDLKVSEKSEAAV
# beta cell repl: MIN6 beta-cell proliferation induction. AID 2380. MIN6 cells proliferation, ATPlite luminescence, 48 h; cells starved in 0.2% serum; 100% = growth in 10% serum. proliferation, % at 10 µM. 0.29% of 330,000 active;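 active = compounds whose signal lies at least 3.5 SD above the mean of all wells on their plate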;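 note: 0% = DMSO-treated cells in low-serum medium and 100% = 10% serum control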
# Exocytosis inh: lytic granule exocytosis inhibition | TALL-104 LAMP-1 surface exposure, flow cytometry; cells stimulated with thapsigargin and PMA | inhibition, % at 10 µM | 0.66% of 360,000 active | AID 651702;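 active = inhibition above about 55%, limit read from the data; inconclusive = no clear call, values can overlap the other calls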
# SMARCA2 activ: increases SMARCA2 function in MMTV reporter cells | MG213 cells, MMTV-luciferase reporter, dexamethasone, overnight | 1% of 370,000 active | activation, % at 9.1 µM; in the data active = activation above about 7.8%;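 note: 0% = vehicle wells and 100% = reference activator wells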
# Starred values were filed as active, the others as inactive; ? = inconclusive; . = no result shown. A selection: hits, their analogues and other compounds. The true share with any hit is near 5.4%.
SMILES,ALR inh,PfM18AAP inh,GASC-1 inh,beta cell repl,Exocytosis inh,SMARCA2 activ
O=S1(=O)c2ccc(Br)cc2OC[C@H](Cc2ccccc2)N1Cc1cn(CCC2OCCO2)nn1,.,.,.,.,.,-1.2
COc1cccc(CNc2ccc3c(c2)ncn3C)c1OC,?,12.5,-5.5,-2.0,-1.9,-3.2
O=C(NCCc1ccccc1)C(=O)NCC1CCCN1S(=O)(=O)c1cccs1 (configuration not stated),-10.3,.,-0.5,-0.2,0.4,1.4
Nn1c(SCc2ccc(Br)cc2)nnc1-c1n[nH]c2c1CCC2,.,.,.,.,.,2.7
COc1ccc(/C=N/NC(=S)Nc2ccccc2)cc1,39.8,30.9*,-4.2,-3.4,-1.2,1.7
CCOC(=O)N1CCC(NC(=O)CS(=O)(=O)Cc2nc(-c3ccc(OC)cc3)oc2C)CC1,-0.8,-2.1,31.2,-4.8,-0.5,-1.4
CCN(C(=O)CCC(=O)N(CC)c1ccccc1)c1ccccc1,-18.3,-14.3,-1.5,-0.9,-7.4,0.3
COc1ccc(C2C(C(C)=O)=C(O)C(=O)N2c2ccc(O)cc2)cc1 (configuration not stated),87.9*,4.5,9.7,-0.8,3.1,1.0
COc1ccccc1N(Cc1ccccc1)S(=O)(=O)c1cccc(C(=O)O)c1,2.5,-1.2,1.6,0.3,-3.9,2.8
COc1ccc2nc(C)cc(N/N=C/c3ccccc3)c2c1,-1.3,.,-1.7,-7.8,1.8,.
O=C(CSc1ccc(-c2ccc(F)cc2)nn1)NCc1ccco1,-5.3,1.6,-21.7,-2.0,-2.8,-3.1
ClC(/C=N/n1cnnc1)=C/c1ccccc1,-3.4,31.7*,-7.4,-3.1,-4.0,2.9
CNC(=S)NNC(=O)c1sccc1OCc1ccc(Cl)cc1Cl,-2.6,-0.6,1.7,-0.2,4.7,-1.6
Nc1cc(OC(=O)c2ccc(F)cc2)nn1S(=O)(=O)c1ccc(F)cc1,3.1,-9.0,-1.3,-1.8,-3.1,-3.7
COc1cc(C(=O)O/N=C2\C=CC(=O)C(C)=C2)cc(OC)c1OC,97.7*,-3.1,-1.9,2.2,13.0,4.6
O=c1oc2ccccc2cc1-c1nc2c(s1)CCc1ccccc1-2,-32.7,-1.3,1.2,-4.5,-3.0,4.5
Cc1ccccc1-c1ccc2c(c1)[C@@H]1C[C@H]3[C@@H](CN1CC2)[C@H](C)ON3C,.,.,.,.,.,-5.0
C[C@@H]1CN([C@@H](C)CO)C(=O)CCCn2nncc2CO[C@H]1CN(C)CC1CC1,.,.,.,.,.,-2.9
CC1(C)CC(=O)C2=C(C1)Nc1ccccc1NC2c1cccc(F)c1 (configuration not stated),99.1*,11.3,1.4,-2.4,1.0,-0.7
Oc1sc(C=Nc2ccccc2)c2ccccc12,84.4*,11.2,-3.8,-3.3,1.3,4.1
CN(CCCN1c2ccccc2CCc2ccccc21)CC(=O)c1ccc(Cl)cc1,98.0*,.,12.7,-8.0,.,.
O=C(NNS(=O)(=O)c1cc(Cl)cc(Cl)c1)c1sccc1-n1cccc1,87.9*,6.1,-5.0,0.8,-0.8,-1.0
CC1(Cc2ccc(Cl)s2)C(=O)Nc2c(Cl)ccc(Cl)c21 (configuration not stated),.,.,.,.,-9.7,-6.7
CCOc1ccc(CCNC(=O)COC(=O)COc2ccccc2C)cc1OCC,-9.5,.,3.1,2.2,17.8,-0.6
CCN(CC)C(=O)CC[C@H]1CC[C@]2(CCCN(C3CCCCC3)C2)O1,.,.,.,.,.,-3.4
SMILES,ALR inh,PfM18AAP inh,GASC-1 inh,beta cell repl,Exocytosis inh,SMARCA2 activ
CCCNC(=S)Nc1ccc(Nc2ccccc2)cc1,98.8*,4.3,36.1,-3.5,3.6,-1.0
COc1ccc(CNC(=O)CCNS(=O)(=O)c2ccc3[nH]c(=O)oc3c2)cc1,.,.,.,.,.,-1.5
Nc1nc(=O)c2ccccc2s1,.,.,.,.,6.8,5.4
S=c1[nH]nc(-c2cc(-c3ccccn3)nc3ccccc23)o1,18.8,1.8,-6.2,-4.8,9.6,-1.9
COc1ccc(NC(=O)CSc2nnc(-c3n[nH]c4c3CCC4)n2N)cc1,.,.,.,.,.,-5.8
Cc1ccc(Cc2nnc(SCC(=O)Nc3ccccc3)n(N)c2=O)cc1,97.7*,.,30.3,-3.5,-0.4,-2.3
CC(=O)Nc1cccc(NC(=O)CSc2nc(C3CC3)nc3ccccc23)c1,.,-7.1,1.5,-6.2,9.0,-4.6
COc1cccc(N2CCN(c3nc(C)c(C)c(=O)[nH]3)CC2)c1,26.9,1.3,3.5,-2.9,-3.7,-3.4
Cc1cc(C)c2nc(N3C(=O)C(O)=C(C(=O)c4ccco4)C3c3ccc(O)cc3)sc2c1 (configuration not stated),99.2*,.,3.9,-7.9,-13.4,0.8
Cc1ccc(NC(=O)CSc2ncnc3ccccc23)cc1S(=O)(=O)N1CCCCC1,59.1,-0.9,1.5,-4.0,6.4,-8.1
CCOC(=O)c1c(NC(=O)/C=C/C(=O)O)sc(C)c1-c1ccc(C(C)(C)C)cc1,96.6*,-5.3,18.2,-5.4,4.2,-6.0
CCc1c(C)nc2c(C#N)c[nH]n2c1=O,97.6*,2.9,-17.8,0.6,1.1,-3.5
CCOc1ccc(CCNC(=O)CS(=O)Cc2nc(-c3ccc(C)cc3)oc2C)cc1OCC (configuration not stated),98.3*,-7.1,7.0,2.2,-1.6,-4.5
CC(=O)C1(C(=O)NCc2ccccc2)CC(c2ccccn2)=NO1 (configuration not stated),.,.,.,.,.,-5.3
Cc1ccc2c(=O)cc(C(=O)NC3CCS(=O)(=O)C3)oc2c1C (configuration not stated),98.2*,0.7,-22.6,1.9,0.3,-1.6
CC1=CC(C)(C)N(C(=O)c2ccc(F)cc2)c2cc3c(cc21)OCO3,97.9*,-13.7,-14.6,-2.1,2.8,0.1
COCC(=O)Nc1ccc2c(c1)[C@H]1C[C@@H](CC(=O)NCC3CC3)O[C@H](CO)[C@H]1O2,.,.,.,.,.,2.8
O=C(O)c1ccc(N/N=C/c2c[nH]c3ccccc23)cc1,98.4*,-24.7,-5.8,-3.0,7.9,-1.7
CCOc1ccc(NC(=O)CC2Nc3ccccc3NC2=O)cc1 (configuration not stated),1.9,-4.8,40.5,-0.1,-0.5,1.2
Cc1c(Cl)cccc1NC(=O)CSc1sc2c(O)cc(=O)[nH]c2c1C#N,?,3.6,5.9,0.4,-5.9,-2.5
Cc1nc2ccccn2c1C(=O)NNC(=S)Nc1ccc(Cl)cc1,87.0*,10.8,-2.9,0.0,-0.9,-1.1
Fc1ccc(-c2csc(-c3cccnc3)n2)cc1F,31.0,4.4,6.9,0.0,6.0,3.2
CCCc1cc(=O)[nH]c(SCC(=O)c2ccc3c(c2)NC(=O)CO3)n1,97.0*,4.0,-7.8,-1.1,-0.5,-4.4
